In the supplement of paper PMC12669032:
A number with no mark means an inactive call.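 How the source made its calls: active = AUC reduced over 20% with Padj below 0.05 in at least 2 of 3 replicates; inactive = otherwise.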

Key:
Assay in all cases: growth AUC relative to DMSO control (median of replicates) (fraction); higher = more growth (less inhibition), active = hit call of the paper
Conditions in all cases: 20 µM; 24 h
Coprococcus comes = system: Coprococcus comes
How it was run: (§1)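 For each compound at 20 µM (1% DMSO), gut bacterial monocultures seeded at OD600 0.05 grew anaerobically in mGAM at 37 °C in round-bottom 96-well plates. Hourly OD600 readings over 24 h gave growth curves whose minimum OD was set to 0. Area under these curves was normalised to the plate median of solvent-only wells, or to row and column medians on the industrial chemical plate. Values are medians of three biological replicates grown on separate days.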

Escherichia coli ED1a = system: Escherichia coli ED1a
How it was run: as §1

Escherichia coli IAI1 = system: Escherichia coli IAI1
How it was run: as §1

Eubacterium rectale = system: Eubacterium rectale
How it was run: as §1

[1] = system: Fusobacterium nucleatum subsp. animalis
How it was run: as §1

Lactobacillus gasseri = system: Lactobacillus gasseri
How it was run: as §1

Lactobacillus paracasei = system: Lactobacillus paracasei
How it was run: as §1

Odoribacter splanchnicus = system: Odoribacter splanchnicus
How it was run: as §1

[2] = system: Parabacteroides distasonis
How it was run: as §1

Parabacteroides merdae = system: Parabacteroides merdae
How it was run: as §1

Roseburia intestinalis = system: Roseburia intestinalis
How it was run: as §1

Streptococcus salivarius = system: Streptococcus salivarius
How it was run: as §1

Compound	growth AUC (Coprococcus comes)	growth AUC (Escherichia coli ED1a)	growth AUC (Escherichia coli IAI1)	growth AUC (Eubacterium rectale)	growth AUC [1]	growth AUC (Lactobacillus gasseri)	growth AUC (Lactobacillus paracasei)	growth AUC (Odoribacter splanchnicus)	growth AUC [2]	growth AUC (Parabacteroides merdae)	growth AUC (Roseburia intestinalis)	growth AUC (Streptococcus salivarius)
O=c1oc2ccccc2c(O)c1C1CC(c2ccc(-c3ccccc3)cc2)Cc2ccccc21 (stereo not given)	0.946	1	0.959	0.502	1.02	0.574	0.887	0.959	0.0292 (active)	0.0278 (active)	0.711 (active)	0.709 (active)
C[C@@H]1C[C@@H]([C@H](O)CC2CC(=O)NC(=O)C2)C(=O)[C@@H](C)C1	1.03	1.01	1.02	0.992	1.12	0.936	1.06	1.02	0.985	1.03	0.987	1.03
CCCOP(=S)(OCCC)SCC(=O)N1CCCCC1C (stereo not given)	0.943	0.985	1	1	1.08	0.891	1.02	1.01	0.676 (active)	0.955	0.992	0.953
Fc1ccc(C2(Cn3cncn3)OC2c2ccccc2Cl)cc1 (stereo not given)	0.969	1.02	1.01	0.72 (active)	0.95	0.996	0.942	0.864	0.968	0.933	1.03	0.966
CCOP(=O)(OCC)ON1C(=O)c2cccc3cccc(c23)C1=O	0.971	0.994	0.958	1.16	0.961	0.954	0.971	0.484 (active)	0.619 (active)	0.794 (active)	0.9	1.03
CCOC(=O)CCN(SN(C)C(=O)Oc1cccc2c1OC(C)(C)C2)C(C)C	1.01	0.994	1.01	1.1	0.907	0.911	1.01	1.02	1.05	0.979	1.02	0.998
Clc1cc(Cl)nc(-c2ccccc2)n1	1.02	1.01	0.997	1.06	1.08	0.883	1	1.02	0.991	0.965	0.956	0.99
C[C@@H](Oc1ccc(Oc2cnc3cc(Cl)ccc3n2)cc1)C(=O)O	1.05	1.02	1	0.987	1.08	0.997	1.04	0.97	0.983	1.03	1.04	1.01
CN1COCN(Cc2cnc(Cl)s2)/C1=N/[N+](=O)[O-]	0.965	0.987	0.97	0.953	0.958	1.04	0.913	0.999	0.991	0.994	0.952	1.02
C=CCN=C=S	1	1.01	0.979	0.974	1.06	1.05	0.991	1	0.996	1.03	0.986	0.994
Clc1c(Cl)c(Cl)c(Cl)c(Cl)c1Cl	1	1.01	1.01	1.02	0.98	1.07	0.936	1.03	1.03	1.03	1.01	0.999
CCCCN(CCCC)SN(C)C(=O)Oc1cccc2c1OC(C)(C)C2	1.09	0.972	1.01	1.22	1.02	0.884	0.981	1	0.895	0.951	0.942	1
CCN(C(=O)n1nnn(-c2ccccc2Cl)c1=O)C1CCCCC1	0.942	0.969	0.989	0.956	1.01	1.01	0.827	0.97	0.682 (active)	0.411 (active)	0.938	0.971
CC/C(=N\OC/C=C/Cl)C1=C(O)CC(C2CCOCC2)CC1=O (stereo not given)	1.01	1	1.03	0.996	0.983	0.994	1.1	1.04	0.998	1.02	1.02	0.994
O=c1oc2ccccc2c(O)c1C1CC(c2ccc(-c3ccc(Br)cc3)cc2)Cc2ccccc21 (stereo not given)	0.856	0.998	1	0.567 (active)	0.96	0.652 (active)	0.714 (active)	0.99	0.126 (active)	0.00968 (active)	0.345 (active)	0.393 (active)
CCOP(=S)(OCC)SCS(=O)CC (stereo not given)	1.03	0.996	1.01	0.995	1.04	0.95	0.95	1.06	1.09	0.998	0.995	0.976
CCC1(C(=O)NC(C)c2ccc(Cl)cc2)C(C)C1(Cl)Cl (stereo not given)	0.97	0.964	1	1	0.886	0.871	0.955	0.851	0.641 (active)	0.91	0.888	0.97
CCOP(=O)(SC(C)CC)SC(C)CC (stereo not given)	1.01	1.01	0.987	1.1	0.983	1.04	0.989	0.933	0.95	0.975	1.01	1.01
Cc1c(COC(=O)[C@@H]2[C@H](/C=C(\Cl)C(F)(F)F)C2(C)C)cccc1-c1ccccc1	1.03	1.02	1.02	0.938	1.07	0.862	0.982	1.03	1.01	0.965	0.924	0.949
Nc1nc(N)nc(N)n1	0.978	0.991	1.02	0.944	1	1.01	1.05	0.119 (active)	1.23	0.981	1.09	1.02
CC(C)(C)[C@@H](O)[C@H](Oc1ccc(Cl)cc1)n1cncn1	0.974	0.977	0.999	1.08	1.05	1.08	1.09	0.833	0.972	1.01	1.08	1.04
CC(Oc1ccc(Oc2ccc(Cl)cc2Cl)cc1)C(=O)O (racemic)	0.943	0.974	1.02	0.988	0.961	1.16	0.999	1.09	1.06	0.956	0.989	0.934
CCOP(=O)(SC(C)CC)N1CCSC1=O (stereo not given)	1	0.984	0.986	0.862	1.01	0.997	1.01	1.04	1.05	1.01	1.03	1.02
CCC(C)(C)C(=O)OC1=C(c2ccc(Cl)cc2Cl)C(=O)OC12CCCCC2	0.977	0.966	0.949	0.906	0.968	0.928	0.987	1.02	0.861	0.968	1.02	1.03
CNC(=O)Oc1cccc2c1OC(C)(C)C2	1.02	1.04	0.985	1.02	1.07	0.946	0.994	1.06	0.992	1	0.992	1.03
